# Out of some 310,000 compounds screened, about 14,000 (4.5%) showed an effect of 50% or more. Effects have a minus sign here. This excerpt belongs to a sample that is enriched for strong results.
# Target: human ether-à-go-go-related gene (hERG) potassium channel (human, UniProt Q12809)
# Test: primary screen, population patch clamp on CHO cells stably expressing hERG; higher = less effect of the substance
# 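Also: peak tail current of the secondary pulse compared with the same well before compound.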
# Chain of human ether-à-go-go-related gene (hERG) potassium channel (Q12809 whole entry, looked up): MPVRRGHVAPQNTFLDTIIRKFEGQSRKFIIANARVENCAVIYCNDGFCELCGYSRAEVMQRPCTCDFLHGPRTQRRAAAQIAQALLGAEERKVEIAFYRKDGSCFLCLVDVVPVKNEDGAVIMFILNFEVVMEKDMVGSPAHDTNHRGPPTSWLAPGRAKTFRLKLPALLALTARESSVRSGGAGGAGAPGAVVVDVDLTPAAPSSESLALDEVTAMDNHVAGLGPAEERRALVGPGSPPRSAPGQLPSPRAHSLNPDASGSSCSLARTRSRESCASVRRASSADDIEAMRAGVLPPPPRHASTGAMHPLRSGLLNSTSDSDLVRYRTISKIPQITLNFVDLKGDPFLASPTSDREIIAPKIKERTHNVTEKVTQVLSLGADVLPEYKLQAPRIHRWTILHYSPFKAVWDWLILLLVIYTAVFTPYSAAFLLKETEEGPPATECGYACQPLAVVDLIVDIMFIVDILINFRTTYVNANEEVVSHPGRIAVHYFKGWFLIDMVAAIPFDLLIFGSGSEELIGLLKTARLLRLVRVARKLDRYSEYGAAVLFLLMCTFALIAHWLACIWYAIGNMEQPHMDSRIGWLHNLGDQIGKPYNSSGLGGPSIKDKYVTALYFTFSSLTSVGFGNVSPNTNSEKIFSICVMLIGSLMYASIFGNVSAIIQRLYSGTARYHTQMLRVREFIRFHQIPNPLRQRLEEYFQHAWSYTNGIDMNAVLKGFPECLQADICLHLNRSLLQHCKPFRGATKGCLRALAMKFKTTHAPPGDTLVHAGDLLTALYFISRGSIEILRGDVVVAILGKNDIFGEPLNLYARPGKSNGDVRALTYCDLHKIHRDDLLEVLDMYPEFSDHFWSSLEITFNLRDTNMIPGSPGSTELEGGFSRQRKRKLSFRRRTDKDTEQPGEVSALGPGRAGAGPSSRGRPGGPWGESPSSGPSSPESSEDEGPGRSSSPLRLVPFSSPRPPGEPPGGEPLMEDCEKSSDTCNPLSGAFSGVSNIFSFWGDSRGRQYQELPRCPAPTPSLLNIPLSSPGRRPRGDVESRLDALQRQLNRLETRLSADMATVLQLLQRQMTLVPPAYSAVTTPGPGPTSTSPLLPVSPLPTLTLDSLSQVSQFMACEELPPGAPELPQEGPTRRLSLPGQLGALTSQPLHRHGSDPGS
row,SMILES,"hERG current change (%, negative = inhibition) at 10uM [%]"
1,Cc1nc2c(o1)CCc1ccccc1C2N1CCN(C)CC1.O=C(O)/C=C/C(=O)O (stereo not drawn),-5.58
2,COc1ccc(CNC(=O)C2=CC(c3ccc(C)cc3)=NS(=O)(=O)N2C)cc1,-9.69
3,Cc1ccc(S(=O)(=O)N(C)c2ccc(C(=O)NCC3CCCO3)cc2)cc1 (stereo not drawn),-16.7
4,COc1nc(N/N=C/c2ccccc2F)nc(N2CCCCC2)n1,-15.6
5,COc1ccc([N+](=O)[O-])cc1NC(=O)C1CCCN1S(=O)(=O)c1cccs1 (stereo not drawn),-18.1
6,Cc1nc2ccc(Cl)cc2c(=O)n1-c1cccc(Cl)c1,3.78
7,COc1cccc(OCc2ccc(Cl)cc2)c1C#N,19.6
8,Cc1ccc(S(=O)(=O)NCC(=O)N(CC(=O)NCc2ccco2)Cc2ccc(F)cc2)cc1,5.19
9,O=C(c1cc2cc([N+](=O)[O-])ccc2oc1=O)N1CCN(c2ncccn2)CC1,-0.285
10,COc1ccc(CNC(=O)Cn2nnc(-c3ccc(NC(=O)C4CCCCC4)cc3)n2)cc1,14
11,CC1CCN(C(=S)Nc2ccc3nc4n(c(=O)c3c2)CCCCC4)CC1,-55.2
12,Cc1ccc2nc(SCC(=O)Nc3cccc4ccccc34)nc(=O)n2c1,-14
13,CS(=O)(=O)N1CCN(Cc2ccc(C(F)(F)F)cc2)CC1.O=C(O)C(=O)O,0.441
14,CCCN1CCN(C(=O)c2oc3ccccc3c2NC(=O)COc2ccc(OC)cc2)CC1,-79.5
15,Cc1ccc(NC(=O)CN(C)C(=O)c2cccc(S(=O)(=O)N3CCc4ccccc43)c2)cc1,-15.6
16,C/C(=N/NC(=O)c1ccc(Br)o1)c1ccncc1,7.82
17,CN(C)C/C=C(\c1ccc(Br)cc1)c1cccnc1.Cl.O,-63.7
18,CCN(CC)C(=O)C1CCN(Cc2ccc(Br)cc2)CC1.O=C(O)C(=O)O,-51.4
19,CC1CCN(S(=O)(=O)c2cccc(C(=O)Nc3ccccn3)c2)CC1,-22.1
20,CCOC(=O)C1CCN(CCC(=O)Nc2ccccc2Cl)CC1.Cl,-19.3
21,CCOC(=O)C1CCCN(C(=O)CN(c2ccc(OC)cc2)S(=O)(=O)c2c(C)noc2C)C1 (stereo not drawn),-4.08

row,SMILES,"hERG current change (%, negative = inhibition) at 10uM [%]"
1,N=c1c2c(-c3ccccc3)c(-c3ccccc3)n(Cc3ccco3)c2ncn1CCO,-71
2,Br.CC(C)CC1CC(C)(c2csc(NNC(=O)c3ccccc3)n2)OC1=O (stereo not drawn),-74.5
3,COc1ccccc1N1CCN(CCCNC(=O)Nc2ccccc2C)CC1,-33.7
4,CCCCCn1c(=NC(C)=O)c(C#N)cc2c(=O)n3ccccc3nc21,-43
5,O=C(Oc1ccnc2cc(Cl)ccc12)N1CCCCCC1,-23
6,CCCC(c1nnnn1C(C)(C)C)N1CCN(C(=O)c2ccco2)CC1.Cl (stereo not drawn),-12.8
7,O=C(c1ccco1)N1CCN(Cc2nnc(-c3ccccc3F)o2)CC1,9.67
8,COc1ccc(C(=O)C2CCCN(Cc3cccn3-c3ccccn3)C2)c(OC)c1 (stereo not drawn),-74.6
9,CC(=O)c1cc2c(cc1N(C(=O)Cn1nnc3ccccc31)C(C(=O)NCCC(C)C)c1cccnc1)OCO2 (stereo not drawn),8.92
10,CCc1ccc2[nH]c(=O)c(CN(CC3CCCO3)C(=S)NCc3ccco3)cc2c1 (stereo not drawn),-21.6
11,O=C(O)/C=C/C(=O)N1CCN(Cc2ccc3c(c2)OCO3)CC1,4.54
12,CCOC(=O)c1cc2c(=O)n3ccccc3nc2n(CCOC)c1=NC(=O)c1c(-c2c(F)cccc2Cl)noc1C,2
13,N=c1c(S(=O)(=O)c2ccc(Cl)cc2)cc2c(=O)n3ccccc3nc2n1Cc1cccnc1,-35.5
14,CC(C)CNC(=S)N1CCC(c2nc(-c3ccc(F)cc3)no2)CC1,-59.1
15,C=CCn1c(SCC(=O)Nc2ccc(OC)cc2)nnc1-c1cnccn1,-23.1
16,Cc1ccc(NC(=O)c2ccc(Oc3ncccn3)cc2)cc1,12.2
17,COc1ccccc1CNCCc1ccc(F)cc1.O=C(O)C(=O)O,-33.8
18,Brc1ccc(OCc2cn3ccccc3n2)cc1,-7.75
19,COc1ccc(C(=O)OCC[N+]2(C)CCOCC2)cc1.[I-],13.6
20,NC(=O)C1CCN(C(=O)/C(=C/c2ccco2)NC(=O)c2ccccc2)CC1,11.2
21,O=C(O)CCN(CC(=O)c1ccc(Cl)cc1)S(=O)(=O)c1ccc([N+](=O)[O-])cc1,-13.7

# — PMC4336329 (PLoS ONE, 2015)
